Here are results for 16 molecules from PubChem BioAssay.

Broadly, the inhibition is the drop in the measured response relative to a control, in per cent. For orientation: viability means a read-out of living cells in per cent, often relative to untreated cells.

The target in experiment [1] is 6-phosphogluconate dehydrogenase, decarboxylating (Homo sapiens) (UniProt P52209). Nature of the experiment: 6PGD enzyme inhibitors, primary screen, biochemical, human, recombinant enzyme, NADPH absorbance (AID 1159550). The conditions noted are these: recombinant 6PGD, NADPH absorbance 341 nm; at 10 µM; stronger effect = higher value.
The target in experiment [2] is Mitogen-activated protein kinase 7 (Homo sapiens) (UniProt Q13164). Put plainly: ERK5 transactivation activators in reporter cells, primary screen, cell-based, HTS (AID 1508626;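 active means luciferase signal above three times the same-plate solvent-only control wells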;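 further: luciferase driven by Gal4-ERK5 fusion binding five Gal4 sites before minimal TATA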). The settings on record: HeLa Gal4-ERK5 transactivation, 18 h, at 5 µM, stronger effect = higher value.
Experiment [3] is described as follows: polyglutamine-triggered caspase-3 activation inhibitors, cell-based (AID 1583). The conditions noted are these: polyglutamine-induced caspase-3 activation, cell assay; stronger effect = higher value;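 tested at 10 µM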.
Experiment [4] can be described thus: suppressors of polyQ aggregation in yeast, 75Q-TubU reporter (AID 1593). The conditions noted are these: Yeast 75Q polyglutamine aggregation reporter.
Experiment [5] can be described thus: rescue of polyQ-huntingtin neuronal dysfunction in worms, whole organism, C. elegans mechanosensory neurons, N-terminal huntingtin (AID 1599). The conditions noted are these: touch response, stronger effect = higher value.
Experiment [6] in a line: inhibitors of mitochondrial cytochrome c release, biochemical, purified mitochondria (AID 1603).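 Further: mouse liver mitochondria challenged with calcium chloride; signal normalized to the plate average as 100%.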 The conditions noted are these: stronger effect = lower value.
Experiment [7] in a line: inhibitors of polyQ protein aggregation (AID 1604). The conditions noted are these: polyglutamine-induced protein aggregation inhibition assay; stronger effect = higher value; tested at 2.5 µM.
Experiment [8] is described as follows: enhancers of glutamate uptake in motor neurons, MN-1 cell line (AID 1612).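 Further: tested at 1 µM final; 0% = mean of DMSO vehicle wells on each plate; positive means more glutamate uptake than control and negative means less.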 The settings on record: MN-1 motor neuron cells, stronger effect = higher value.
Experiment [9] in a line: reducers of polyQ inclusions in PC12 cells, cell-based, NGF-treated PC12, GFPQ80 (AID 1614).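 Further: lower means fewer inclusions and 0 means no inclusions at all.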 The settings on record: PC12 NGF-treated GFP-polyQ80 inclusion reduction.
Experiment [10] in a line: suppressors of polyglutamine aggregation in yeast, 75Q-TubH (AID 1616). The conditions noted are these: S. cerevisiae 75Q-TubH polyglutamine aggregation suppression; stronger effect = higher value.
Experiment [11] in a line: liver-stage malaria parasite growth inhibition, primary screen, cell-based, HepG2, luciferase luminescence, HepG2 viability (AID 624349; in the data active means parasite load remaining mostly below about 12%, no sharp cut-off; inactive means mostly above about 10%;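 further: 100% = mean of DMSO negative control wells on the same plate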). The settings on record: P. berghei liver stage in HepG2, luciferase luminescence, concentration not given here; parasite load remaining: stronger effect = lower value; viability: measured here: HepG2 viability without parasites.

For part of these data: Entries with a potency or affinity are not part of this list. Calls of active or inactive are those of the source.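 How the source made its calls, unless noted: active means at least 20% inhibition of 6-phosphogluconate dehydrogenase activity; inactive means the rest.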 Peptide text beside a SMILES is read from it.

6-phosphogluconate dehydrogenase, decarboxylating (Homo sapiens), sequence (P52209 whole entry, looked up, the tested form may be a part): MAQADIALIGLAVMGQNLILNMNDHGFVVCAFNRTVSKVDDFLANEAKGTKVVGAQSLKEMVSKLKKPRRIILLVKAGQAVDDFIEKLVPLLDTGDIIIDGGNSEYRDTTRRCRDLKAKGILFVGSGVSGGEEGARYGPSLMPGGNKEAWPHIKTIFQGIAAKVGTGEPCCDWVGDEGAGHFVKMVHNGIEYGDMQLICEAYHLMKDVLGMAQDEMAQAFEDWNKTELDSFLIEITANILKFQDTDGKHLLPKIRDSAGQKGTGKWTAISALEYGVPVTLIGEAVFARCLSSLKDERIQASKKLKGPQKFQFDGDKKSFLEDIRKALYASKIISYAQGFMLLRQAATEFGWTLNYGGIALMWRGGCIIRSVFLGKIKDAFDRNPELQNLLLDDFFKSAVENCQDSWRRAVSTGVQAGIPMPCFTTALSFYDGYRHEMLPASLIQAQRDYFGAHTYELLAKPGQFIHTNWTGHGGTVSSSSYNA
Mitogen-activated protein kinase 7 (Homo sapiens), sequence (Q13164 whole entry, looked up, the tested form may be a part): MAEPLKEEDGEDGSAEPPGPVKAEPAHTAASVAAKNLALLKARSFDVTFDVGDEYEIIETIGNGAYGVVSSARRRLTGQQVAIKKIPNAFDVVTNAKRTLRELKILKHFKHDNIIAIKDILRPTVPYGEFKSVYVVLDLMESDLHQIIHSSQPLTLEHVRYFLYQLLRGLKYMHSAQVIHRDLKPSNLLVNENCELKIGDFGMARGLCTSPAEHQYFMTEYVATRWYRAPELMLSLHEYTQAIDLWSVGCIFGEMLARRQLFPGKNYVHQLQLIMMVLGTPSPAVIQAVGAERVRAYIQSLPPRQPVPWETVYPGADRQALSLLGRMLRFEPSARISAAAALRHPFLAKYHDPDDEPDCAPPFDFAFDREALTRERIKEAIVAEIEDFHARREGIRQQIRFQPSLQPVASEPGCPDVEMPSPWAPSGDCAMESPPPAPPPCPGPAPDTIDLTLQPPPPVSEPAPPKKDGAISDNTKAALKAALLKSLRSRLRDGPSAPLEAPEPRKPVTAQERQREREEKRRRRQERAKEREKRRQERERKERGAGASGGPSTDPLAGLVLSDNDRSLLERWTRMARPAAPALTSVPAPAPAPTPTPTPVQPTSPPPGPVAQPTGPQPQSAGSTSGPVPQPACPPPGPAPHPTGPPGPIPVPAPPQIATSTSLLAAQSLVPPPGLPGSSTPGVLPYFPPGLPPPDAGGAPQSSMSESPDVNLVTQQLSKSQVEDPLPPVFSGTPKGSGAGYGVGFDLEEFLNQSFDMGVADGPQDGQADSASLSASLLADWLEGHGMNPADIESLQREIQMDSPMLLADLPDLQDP

As to `CN1CCCC1c1cccnc1` (stereo not drawn), the inhibition in [1] was 17.4% (inactive). For the same molecule, in [2], the luciferase signal is 56 AU (inactive).
`CC1=C(/C=C/C(C)=C/C=C/C(C)=C/C=C/C=C(C)/C=C/C=C(C)/C=C/C2=C(C)C(=O)[C@@H](O)CC2(C)C)C(C)(C)C[C@H](O)C1=O`: the inhibition in experiment [1] is -11.7% (inactive). Also, in experiment [2], the luciferase signal is 48 AU (inactive).
With `COc1ccc2c(c1)OC/C(=C/c1ccc(OC)c(OC)c1)C2=O`, the inhibition in experiment [1] was -0.769% (inactive). Moreover, in [2], the luciferase signal was 36 AU (inactive).
For `COc1cccc(/C=C/C(=O)O)c1C(C)C`, the inhibition in [1] is 0.939% (inactive). Further, in [2], the luciferase signal is 24 AU (inactive).
Turning to `NC(=O)NCCC[C@H](N)C(=O)O`, the inhibition in experiment [1] is 15.5% (inactive). Also, the luciferase signal in [2] is 72 AU (inactive).
The corresponding values for `COC(=O)c1c(OC)cc2c(c1C)Oc1c(Cl)c(OC(C)=O)c(Cl)c(C)c1C(=O)O2` are -6.07% (inactive) and 44 AU (inactive).
Consider `COc1ccc(C2CC(=O)c3ccc(OC)cc3O2)cc1` (stereo not drawn), for which the inhibition in [1] was 21.7% (active). Besides, the luciferase signal in [2] is 84 AU (inactive).
On to `CC1C2[C@]3(CC[C@H]1C)CCC1(C)[C@@]2(C=CC2[C@@]4(C)CCC(=O)C(C)(C)C4CC[C@]21C)OC3=O` (stereo partly drawn), for which the inhibition in experiment [1] is 17.9% (inactive). In addition, the luciferase signal in [2] was 100 AU (inactive).
For the molecule `O=C(O)/C=C(/CC(=O)O)C(=O)O`, in experiment [1], the inhibition is 8.82% (inactive). The luciferase signal in experiment [2] was 60 AU (inactive).
As to `CCOC(=O)CCCCCCCCCCCCC1C=CCC1` (stereo not drawn), the values for the inhibition in experiment [3] and in experiment [1] were -0.73% and 2.03% (inactive), respectively. The score in [4] is -0.7. The rescue above control in [5] is -1.18. Moreover, the cytochrome c release ratio in experiment [6] was 1.01. Also, the inhibition of aggregation in [7] was determined as 55.1%. In addition, the glutamate uptake change in [8] is -2.82%. Moreover, the inclusion score in experiment [9] turned out to be 2. In experiment [10], this molecule came in with an aggregation suppression score of 0.251. In addition, the luciferase signal in experiment [2] is 116 AU (inactive).
As to `COC(=O)C[C@H]1C(C)(C)[C@@H](O)[C@@H]2CC3=C4CC(O)O[C@@H](c5ccoc5)[C@]4(C)CCC3[C@@]1(C)C2=O` (stereo partly drawn), the inhibition in experiment [1] was -13.5% (inactive). For the same molecule, the luciferase signal in experiment [2] was 36 AU (inactive).
`CSCCC(NC=O)C(=O)NC(CC(C)C)C(=O)NC(Cc1ccccc1)C(=O)O` (stereo not drawn) displayed a score in [4] of 1. For the same molecule, the rescue above control in [5] was 6.28. Moreover, the cytochrome c release ratio in experiment [6] worked out at 1.31. The inhibition of aggregation in experiment [7] is 53.9%. In addition, the glutamate uptake change in [8] was determined as 14.5%. Moreover, in experiment [9], the inclusion score came to 1. In experiment [10], the aggregation suppression score was 1.49. For the same molecule, the inhibition in experiment [1] is 3.38% (inactive).
For `C/C(=C\CO)CCC[C@H](C)CCC[C@H](C)CCCC(C)C`, the inhibition in experiment [1] is 5.74% (inactive). The luciferase signal in [2] was 72 AU (inactive).
With `NCCCCC(N)C(=O)NC(Cc1ccc(O)cc1)C(=O)NC(CCCCN)C(=O)O` (stereo not drawn) (H-Lys-Tyr-Lys-OH; configuration not given here), the inhibition was -30.8% in [3] and 13.2% (inactive) in experiment [1]. The same molecule came in with a score in experiment [4] of 3.85. The rescue above control in experiment [5] stood at 16.1. The cytochrome c release ratio in experiment [6] was 0.94. Also, the inhibition of aggregation in [7] amounted to 37.2%. Also, the glutamate uptake change in experiment [8] is -3.42%. In experiment [9], the inclusion score was 1. In addition, the aggregation suppression score in experiment [10] stood at 1.25.
As for `N[C@@H](CCC(=O)N[C@@H](CSC(CC(=O)O)C(=O)O)C(=O)NCC(=O)O)C(=O)O` (stereo partly drawn), the inhibition in experiment [1] is 6.35% (inactive). The luciferase signal in experiment [2] is 68 AU (inactive).
Take `NC(=O)c1ccc[n+]([C@@H]2O[C@H](COP(=O)([O-])OP(=O)(O)OC[C@H]3O[C@@H](n4cnc5c(N)ncnc54)[C@H](OP(=O)(O)O)[C@@H]3O)[C@@H](O)[C@H]2O)c1`: in experiment [3], the inhibition was found to be 19.9%. In experiment [4], this molecule displayed a score of 1.08. This molecule also had a rescue above control in [5] of 9.74. For the same molecule, the cytochrome c release ratio in experiment [6] came to 0.78. For the same molecule, in experiment [7], the inhibition of aggregation was -21.6%. Besides, the glutamate uptake change in experiment [8] was 16.5%. This molecule returned an inclusion score in experiment [9] of 2. Moreover, in experiment [10], the aggregation suppression score amounted to 0.975. In [11], the parasite load remaining was 169% (inactive) and the viability is 83.2%. In addition, the inhibition in [1] was 16.2% (inactive). Moreover, the luciferase signal in experiment [2] was 32 AU (inactive).
